Results on 13 compounds are retold here after PubChem BioAssay (NCATS).

The target of experiment [1] is ATP-dependent 6-phosphofructokinase (Trypanosoma brucei brucei) (UniProt O15648). Briefly: qHTS Assay to Find Inhibitors of T. brucei phosphofructokinase: hit validation (AID 492961).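 Note: luminescence reports ADP formed as PFK phosphorylates fructose-6-phosphate with ATP; series mostly up to about 51 µM; % is set by controls: 0 for no effect and ±100 for the full control effect.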 The essentials: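 Percent activity derived from corrected luminescence, normalized between 0x and 1x enzyme controls, then fitted to concentration-response curves. Conditions: 1.25 nM PFK, 0.1 mM ATP, 0.5 mM F6P, 45 min RT.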
ATP-dependent 6-phosphofructokinase (Trypanosoma brucei brucei), sequence (O15648 whole entry, looked up): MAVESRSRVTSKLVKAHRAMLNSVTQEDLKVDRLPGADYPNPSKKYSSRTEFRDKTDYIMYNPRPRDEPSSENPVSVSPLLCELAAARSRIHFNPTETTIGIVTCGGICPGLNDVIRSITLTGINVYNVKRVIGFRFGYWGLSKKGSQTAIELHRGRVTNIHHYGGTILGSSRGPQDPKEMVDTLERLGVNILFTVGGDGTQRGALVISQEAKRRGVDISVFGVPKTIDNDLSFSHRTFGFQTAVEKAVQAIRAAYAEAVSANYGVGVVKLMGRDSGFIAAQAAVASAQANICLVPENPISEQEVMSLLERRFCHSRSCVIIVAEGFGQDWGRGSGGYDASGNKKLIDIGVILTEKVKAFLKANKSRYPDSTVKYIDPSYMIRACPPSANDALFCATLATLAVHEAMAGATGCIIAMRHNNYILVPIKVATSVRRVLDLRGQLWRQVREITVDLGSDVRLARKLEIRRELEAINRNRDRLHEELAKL
In general terms: Quantitative high-throughput screening tests each substance at several concentrations.

For experiment [2] the target is unchanged. Briefly: qHTS Validation Assay to Find Inhibitors of T. brucei phosphofructokinase (AID 485368). The essentials:
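Steps: substrate mix (0.5 mM F6P, 0.1 mM ATP, MgCl2, TEA pH 8.0); compound; 1.25 nM T. brucei PFK; 45 min RT; ATP depletion 10 min; ADP-to-ATP detection 10 min; luminescence read; curve fitting and classification.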

Experiment [3] is described as follows: Quantitative high throughput screen for delayed death inhibitors of the malarial parasite plastid, 96 hour incubation (AID 488745). Note: nearly all actives have a fitted effect of over 70% in size. Note: potency is the fitted concentration of half-maximal effect. Summed up: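 Luciferase-expressing P. falciparum in erythrocytes (2% hematocrit, 0.1% parasitemia) incubated with compound for 96 h at 37 C, 5% CO2, in RPMI 1640 with 0.5% Albumax. Growth inhibition read as decreased luminescence.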

Experiment [4] has as its target Thioredoxin reductase 1, cytoplasmic (Rattus norvegicus) (UniProt O89049). Briefly: qHTS Assay for Substrates of Mammalian Selenoprotein Thioredoxin Reductase 1 (TrxR1) (AID 488772).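 Note: NADPH fluorescence in the first read after selenite addition and not the 8 min delta; series mostly up to about 57 µM; 0% is about no effect; a drop in NADPH fluorescence below the no-compound background marks a TrxR1 substrate.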 The essentials: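 Quantitative HTS in Tris-HCl buffer at pH 7.5 with EDTA and Tween-20, using rat TrxR1, 400 uM NADPH and 400 uM selenite (final). A fall in initial NADPH fluorescence relative to background marked substrate behaviour.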

Experiment [5] shares this target. Briefly: qHTS Assay for Inhibitors of Mammalian Selenoprotein Thioredoxin Reductase 1 (TrxR1) (AID 488773). Note: nearly all actives have a fitted effect of over 40% in size. Note: potency is the fitted concentration of half-maximal effect. The note with it: Potency: inhibition. Summed up:
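Steps: enzyme (90 nM) plus NADPH (400 uM final), 5 min at ~22 deg C; compound added, 15 min; selenite (400 uM final) added; fluorescence followed for 8 min. Concentration-response curves derived from the normalized delta values.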

Experiment [6] has as its target Flap endonuclease 1 (Homo sapiens) (UniProt P39748). Briefly: qHTS Validation Assay for the Inhibitors of Human Flap endonuclease 1 (FEN1) (AID 488816). Note: % is set by controls: 0 for no effect and ±100 for the full control effect. Summed up:
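FEN1, dispensed as a 10 nM reagent, was preincubated with pin-transferred compounds for 15 min at room temperature before substrate was added (50 nM final). Plates were read at 0 and 15 min, and a four-parameter Hill equation was fitted to the concentration-response data.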

The target in experiment [7] is M-phase phosphoprotein 8 (Homo sapiens) (UniProt Q99549). Briefly: qHTS Validation Assay for Inhibitors for MPP8 Chromodomain Interactions with Methylated Histone Tails (AID 488949).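 Note: AlphaScreen signal from MPP8 chromodomain bound to biotinylated H3K9me3 peptide; top concentration of the series differs between compounds; % is set by controls: 0 for no effect and ±100 for the full control effect; nearly all actives have a fitted effect of over 55% in size.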 The essentials:
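AlphaScreen proximity signal from streptavidin donor and Ni-chelate acceptor beads (10 ug/mL each) reported binding of MPP8 to trimethyl-K9 H3(1-18) peptide, both at 50 nM. The complex formed 30 min before a 30 min compound exposure at room temperature, in PBS pH 7.4.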

In experiment [8] the target is Methanococcus maripaludis chaperonin (MmCpn) (UniProt Q6LX38). Briefly: High-Throughput Screening for Modulators of Cytosolic Chaperonin Activity: MmCpn Primary Screen (AID 488978).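 Note: 50 nM MmCpn enzyme hydrolysing 30 µM ATP at 37 °C; 0% is about no effect.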 Summed up: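 ATPase activity of 50 nM MmCpn was assayed with 30 uM ATP, 10 minutes at 37C, after a 5 min compound preincubation at room temperature. ADP production was read as HTRF emission at 590 and 665 nm.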

Experiment [9] deals with Transient receptor potential cation channel subfamily V member 1 (Homo sapiens) (UniProt Q8NER1). Briefly: HTS Assay for Compounds that Act as Enhancers of the Vanilloid Receptor 1 (AID 488979). Note: 0% is about no effect. The essentials: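 TRPV1-expressing cells loaded with Fluo-8 calcium dye; compounds added and calcium influx read kinetically for 3 min (agonist phase), then capsaicin at EC20 added and read 2 min more for enhancement. Fluorescence ex 480/em 520 nm.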
Transient receptor potential cation channel subfamily V member 1 (Homo sapiens), sequence (Q8NER1 whole entry, looked up): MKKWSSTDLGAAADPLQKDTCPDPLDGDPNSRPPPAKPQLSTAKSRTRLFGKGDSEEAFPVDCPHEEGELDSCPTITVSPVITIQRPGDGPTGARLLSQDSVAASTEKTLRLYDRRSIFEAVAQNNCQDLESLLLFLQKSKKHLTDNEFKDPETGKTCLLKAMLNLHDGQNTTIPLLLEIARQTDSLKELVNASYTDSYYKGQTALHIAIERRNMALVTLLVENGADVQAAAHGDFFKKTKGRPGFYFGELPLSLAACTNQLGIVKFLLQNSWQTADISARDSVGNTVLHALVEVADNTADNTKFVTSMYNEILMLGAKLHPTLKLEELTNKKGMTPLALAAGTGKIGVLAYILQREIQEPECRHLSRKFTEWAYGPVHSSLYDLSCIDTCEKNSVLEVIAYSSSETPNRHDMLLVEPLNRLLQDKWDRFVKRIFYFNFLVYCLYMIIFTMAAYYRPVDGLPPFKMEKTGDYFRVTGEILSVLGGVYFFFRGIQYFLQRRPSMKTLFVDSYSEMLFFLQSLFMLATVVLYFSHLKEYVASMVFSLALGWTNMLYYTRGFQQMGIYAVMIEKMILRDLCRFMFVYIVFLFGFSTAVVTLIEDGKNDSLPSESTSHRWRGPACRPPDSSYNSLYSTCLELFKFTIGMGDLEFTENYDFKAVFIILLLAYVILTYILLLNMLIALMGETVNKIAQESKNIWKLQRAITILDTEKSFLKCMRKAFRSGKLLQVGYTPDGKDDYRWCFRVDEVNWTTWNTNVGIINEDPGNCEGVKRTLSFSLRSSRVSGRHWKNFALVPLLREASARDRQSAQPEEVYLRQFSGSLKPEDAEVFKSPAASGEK

The target in experiment [10] is Thyrotropin receptor (Homo sapiens) (UniProt P16473). Briefly: qHTS Assay for Antagonists of the Thyroid Stimulating Hormone Receptor (AID 488980). Note: series mostly up to about 58 µM; 0% is about no effect. The essentials:
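Inhibition of cAMP raised by EC80 TSH (4 nM final) was read by HTRF, with lysate cAMP competing against cAMP-d2 for cryptate antibody after 30 min at room temperature. The cells were transfected HEK293 held in phosphodiesterase inhibitor RO 20-1724 at 70 uM.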

For experiment [11], the target named is D(1A) dopamine receptor (Homo sapiens) (UniProt P21728). Briefly: HTS Assay for Allosteric Agonists of the Human D1 Dopamine Receptor: Primary Screen for Agonists (AID 488981). Note: 0% is about no effect. The essentials:
(§1)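 Tetracycline-induced HEK293 T-REx cells force-coupled to calcium signalling were incubated overnight at 30 C and dye-loaded at room temperature. Calcium flux over 180 s after compound addition flagged agonists; a further 180 s read after EC20 dopamine flagged potentiators.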

Experiment [12] shares this target. Briefly: HTS Assay for Allosteric Agonists of the Human D1 Dopamine Receptor: Primary Screen for Antagonists (AID 488983).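 Note: calcium flux response to an EC80 dopamine challenge measured with no-wash dye; % is set by controls: 0 for no effect and ±100 for the full control effect; nearly all actives have a fitted effect of over 65% in size.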 Summed up:
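Tetracycline-induced HEK293 T-REx D1 line, force-coupled to calcium flux, read with no-wash calcium dye. Compound added after 10 s baseline, read 180 s for agonism, then EC80 dopamine added and read a further 180 s.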

The nature of experiment [13]: Validation screen for small molecules that induce genotoxicity in human embryonic kidney (HEK293T) cells expressing luciferase-tagged ELG1 (AID 493106). Note: 0% is about no effect. The essentials: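 HEK293T cells expressing luciferase-tagged ELG1, 2,000 cells/well, exposed to compound 16 hr at 37 °C, 5% CO2. Luciferase read after ONE-Glo, 30 min at room temperature; increased signal indicates genetic stress.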

The target of experiment [14] is ATPase family AAA domain-containing protein 5 (Homo sapiens) (UniProt Q96QE3). Briefly: Validation screen for small molecules that inhibit ELG1-dependent DNA repair in human embryonic kidney (HEK293T) cells expressing luciferase-tagged ELG1 (AID 493107). Note: nearly all actives have a fitted effect of over 70% in size. Note: potency is the fitted concentration of half-maximal effect. The essentials: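 HEK293T cells expressing luciferase-tagged ELG1, 2,000 per well, treated with 5-fluorouridine plus compound for 16 h at 37 C. ONE-Glo luminescence after 30 min at room temperature reports ELG1 reporter level.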
ATPase family AAA domain-containing protein 5 (Homo sapiens), sequence (Q96QE3 whole entry, looked up, the tested form may be a part): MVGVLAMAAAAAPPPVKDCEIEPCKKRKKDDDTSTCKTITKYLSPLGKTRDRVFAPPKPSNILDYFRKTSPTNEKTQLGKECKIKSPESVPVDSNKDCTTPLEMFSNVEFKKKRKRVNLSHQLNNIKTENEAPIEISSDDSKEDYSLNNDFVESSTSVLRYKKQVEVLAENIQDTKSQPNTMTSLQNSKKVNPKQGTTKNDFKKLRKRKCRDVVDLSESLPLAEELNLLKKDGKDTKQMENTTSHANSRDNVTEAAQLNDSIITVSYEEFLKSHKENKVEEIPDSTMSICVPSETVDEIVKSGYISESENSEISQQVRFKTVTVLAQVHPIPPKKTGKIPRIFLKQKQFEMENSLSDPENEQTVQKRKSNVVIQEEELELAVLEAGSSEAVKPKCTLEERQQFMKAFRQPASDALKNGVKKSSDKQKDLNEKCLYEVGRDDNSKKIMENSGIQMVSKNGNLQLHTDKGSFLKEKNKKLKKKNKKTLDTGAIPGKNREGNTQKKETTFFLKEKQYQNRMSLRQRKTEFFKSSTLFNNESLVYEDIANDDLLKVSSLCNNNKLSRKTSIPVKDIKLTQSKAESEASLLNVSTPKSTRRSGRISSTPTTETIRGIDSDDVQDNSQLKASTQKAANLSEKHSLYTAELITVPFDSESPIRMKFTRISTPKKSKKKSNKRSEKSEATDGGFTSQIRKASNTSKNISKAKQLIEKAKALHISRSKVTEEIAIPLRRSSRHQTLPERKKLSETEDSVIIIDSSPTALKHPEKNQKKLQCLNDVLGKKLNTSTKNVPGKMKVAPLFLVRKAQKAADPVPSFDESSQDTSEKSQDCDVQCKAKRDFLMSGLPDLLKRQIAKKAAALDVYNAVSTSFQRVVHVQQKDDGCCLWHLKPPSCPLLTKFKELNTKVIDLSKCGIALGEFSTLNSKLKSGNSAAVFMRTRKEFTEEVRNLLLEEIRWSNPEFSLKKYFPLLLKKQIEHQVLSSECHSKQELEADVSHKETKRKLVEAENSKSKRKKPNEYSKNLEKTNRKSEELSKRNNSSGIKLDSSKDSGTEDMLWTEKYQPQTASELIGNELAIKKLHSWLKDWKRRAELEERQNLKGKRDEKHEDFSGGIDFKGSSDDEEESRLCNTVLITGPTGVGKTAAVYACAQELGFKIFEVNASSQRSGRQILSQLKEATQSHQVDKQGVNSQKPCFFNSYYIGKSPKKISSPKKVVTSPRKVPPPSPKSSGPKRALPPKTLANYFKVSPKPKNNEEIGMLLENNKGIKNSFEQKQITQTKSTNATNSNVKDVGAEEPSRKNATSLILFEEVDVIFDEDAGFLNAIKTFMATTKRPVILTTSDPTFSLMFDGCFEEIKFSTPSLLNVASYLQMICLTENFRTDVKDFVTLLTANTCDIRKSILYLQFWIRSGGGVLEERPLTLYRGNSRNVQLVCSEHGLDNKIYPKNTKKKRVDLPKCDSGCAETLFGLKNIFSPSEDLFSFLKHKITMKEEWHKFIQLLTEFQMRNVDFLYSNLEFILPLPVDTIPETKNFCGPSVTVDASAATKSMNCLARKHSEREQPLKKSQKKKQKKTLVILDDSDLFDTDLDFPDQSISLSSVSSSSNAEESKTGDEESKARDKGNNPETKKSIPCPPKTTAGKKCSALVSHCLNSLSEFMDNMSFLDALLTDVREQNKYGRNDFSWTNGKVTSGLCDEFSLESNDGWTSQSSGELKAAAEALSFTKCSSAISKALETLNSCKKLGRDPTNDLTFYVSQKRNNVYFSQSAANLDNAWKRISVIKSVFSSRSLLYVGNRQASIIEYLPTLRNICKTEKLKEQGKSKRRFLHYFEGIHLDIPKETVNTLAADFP

Experiment [15] concerns the target Thyrotropin-releasing hormone receptor (Homo sapiens) (UniProt P34981). Briefly: qHTS for Small Molecule Agonists and Allosteric Enhancers of Human TRH Receptor: Validation Screen for Agonists (AID 493127;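 active = calcium activation more than 3 SD above the typical response in the agonist read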; note: 0% is about no effect). The note with it: TRH receptor agonist cell assay; at 2 µM; stronger effect = higher value. The essentials: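 TRHR cells loaded with fluo-8 calcium dye; FDSS kinetic fluorescence (Ex 480/Em 530) read at 1 s/cycle after 23 nL compound addition. Agonist-mode calcium response recorded before the 10 nM TRH (EC20) addition.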

A short description of experiment [16]: Nrf2 qHTS screen for inhibitors: Validation (AID 493153; active = well fitted inhibition curve with a large enough effect in the main read-out, with a control signal flat, not every such curve was filed as active; note: potency is the fitted concentration of half-maximal effect). The settings on record: Potency: luciferase luminescence; viability change: measured here: cytotoxicity max response. The essentials:
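A549 cells carrying ARE-firefly luciferase reporter, 5000 cells/well in 5% FBS OPTI-MEM, treated with compound over a concentration series for 18-24 h at 37 C. Luciferase luminescence gave Nrf2 activity; CellTiter-Fluor fluorescence gave viability.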

Experiment [17] in a line: qHTS for Inhibitors of Cell Surface uPA Generation: Validation Assay (AID 493164). Note: 0% is about no effect. Summed up: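 RAW 264.7 cells (4000/well) were plated overnight, then exposed for 18 h at 37 C, 5% CO2 to compounds in a 7-point 1:5 titration (2.45 nM–38.3 uM final). Intracellular ATP was read by ATP-Lite luminescence.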
Experiment [18] can be described thus: Quantitative high throughput screen for delayed death inhibitors of the malarial parasite plastid, 48 hour incubation (AID 488752). Note: nearly all actives have a fitted effect of over 65% in size. Note: potency is the fitted concentration of half-maximal effect. The essentials:
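Erythrocytes infected with firefly luciferase-expressing P. falciparum (2% hematocrit, 0.1% parasitemia) cultured with compound for 48 h at 37 C, 5% CO2, in RPMI 1640/0.5% Albumax. Growth inhibition read as loss of luminescence.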

Experiment [19] has as its target D(1A) dopamine receptor (Homo sapiens) (UniProt P21728). Briefly: HTS Assay for Allosteric Agonists of the Human D1 Dopamine Receptor: Primary Screen for Potentiators (AID 488982). Note: 0% is about no effect. Summed up:
as §1

Experiment [20] has as its target Tyrosyl-DNA phosphodiesterase 1 (Homo sapiens) (UniProt Q9NUW8). Briefly: Confirmation Assay for Inhibitors of Tyrosyl-DNA Phosphodiesterase (TDP1) (AID 489007). Note: potency is the fitted concentration of half-maximal effect; nearly all actives have a fitted effect of over 40% in size. The note with it: recombinant human TDP1 enzymatic activity, dose-response. The essentials:
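Recombinant human Tdp1 (1 nM final), expressed in E. coli, preincubated 15 min with compound. Then 15 nM 5'-biotin/3'-phosphotyrosine-FITC DNA substrate added for 5 min at room temperature. AlphaScreen beads (10 ug/ml) added for 10 min; cleavage gives signal loss.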

Each structure is given as a SMILES string. Inconclusive results are not listed. Activity calls are given as the source filed them. Unless noted, calls come from the whole dose curve; as a rule, active = well fitted curve in the direction sought with a large enough effect; inconclusive = small, poorly fitted or top-dose-only effect, or another doubt; inactive = no such curve, though single readings can be large; an effect the other way counts as inactive or inconclusive.

Thioredoxin reductase 1, cytoplasmic (Rattus norvegicus), sequence (O89049 whole entry, looked up): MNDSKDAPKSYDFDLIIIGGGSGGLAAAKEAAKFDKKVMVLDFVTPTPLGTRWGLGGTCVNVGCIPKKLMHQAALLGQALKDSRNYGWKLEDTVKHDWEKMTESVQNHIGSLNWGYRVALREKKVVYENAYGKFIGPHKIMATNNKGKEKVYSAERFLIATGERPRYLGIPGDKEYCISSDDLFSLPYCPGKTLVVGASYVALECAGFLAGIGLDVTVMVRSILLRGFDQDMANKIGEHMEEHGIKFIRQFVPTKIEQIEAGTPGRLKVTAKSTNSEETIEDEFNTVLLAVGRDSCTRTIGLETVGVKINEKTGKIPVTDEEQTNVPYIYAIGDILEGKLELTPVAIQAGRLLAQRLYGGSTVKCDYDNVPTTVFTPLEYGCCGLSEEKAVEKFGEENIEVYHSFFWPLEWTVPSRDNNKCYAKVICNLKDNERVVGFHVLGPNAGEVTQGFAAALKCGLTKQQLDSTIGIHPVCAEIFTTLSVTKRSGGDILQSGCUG
Thyrotropin receptor (Homo sapiens), sequence (P16473 whole entry, looked up): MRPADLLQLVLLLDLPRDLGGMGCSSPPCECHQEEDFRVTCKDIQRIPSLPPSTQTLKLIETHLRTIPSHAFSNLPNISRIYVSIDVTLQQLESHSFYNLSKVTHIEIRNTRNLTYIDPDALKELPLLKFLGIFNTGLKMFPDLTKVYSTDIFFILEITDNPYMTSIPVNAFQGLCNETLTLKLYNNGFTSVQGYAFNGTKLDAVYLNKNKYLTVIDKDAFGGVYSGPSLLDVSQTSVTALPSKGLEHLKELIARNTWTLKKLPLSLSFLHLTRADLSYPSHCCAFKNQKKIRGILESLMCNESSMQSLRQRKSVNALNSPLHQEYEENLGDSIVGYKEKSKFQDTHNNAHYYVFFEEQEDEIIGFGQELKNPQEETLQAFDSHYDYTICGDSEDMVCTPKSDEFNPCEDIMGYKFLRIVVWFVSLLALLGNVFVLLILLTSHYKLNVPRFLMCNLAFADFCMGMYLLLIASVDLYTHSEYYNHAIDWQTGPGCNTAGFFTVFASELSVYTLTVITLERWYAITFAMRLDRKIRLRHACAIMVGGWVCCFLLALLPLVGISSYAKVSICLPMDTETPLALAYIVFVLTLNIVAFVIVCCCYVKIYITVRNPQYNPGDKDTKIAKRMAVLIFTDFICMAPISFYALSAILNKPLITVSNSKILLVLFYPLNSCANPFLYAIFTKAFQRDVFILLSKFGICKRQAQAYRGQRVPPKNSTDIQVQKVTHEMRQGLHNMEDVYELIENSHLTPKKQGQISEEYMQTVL
D(1A) dopamine receptor (Homo sapiens), sequence (P21728 whole entry, looked up): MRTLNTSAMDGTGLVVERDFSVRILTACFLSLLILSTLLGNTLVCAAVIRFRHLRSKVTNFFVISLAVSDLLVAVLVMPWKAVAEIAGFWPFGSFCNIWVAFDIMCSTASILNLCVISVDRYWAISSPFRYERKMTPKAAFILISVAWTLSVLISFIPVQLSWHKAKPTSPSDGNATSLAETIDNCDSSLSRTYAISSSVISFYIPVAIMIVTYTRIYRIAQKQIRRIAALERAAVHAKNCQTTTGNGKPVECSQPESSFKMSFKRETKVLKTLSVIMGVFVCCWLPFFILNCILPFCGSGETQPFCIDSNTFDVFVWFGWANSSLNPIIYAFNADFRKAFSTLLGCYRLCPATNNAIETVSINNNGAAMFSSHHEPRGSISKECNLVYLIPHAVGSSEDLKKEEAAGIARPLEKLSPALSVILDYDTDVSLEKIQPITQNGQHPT

For `C[C@]12C=CC(=O)C=C1CC[C@@H]1[C@@H]2C(=O)C[C@@]2(C)[C@H]1CC[C@]2(O)C(=O)CO`, the Potency entry in [1] was “inactive”.
For `CCN(CC)CC#CCOC(=O)C(O)(c1ccccc1)C1CCCCC1` (configuration not stated), the Potency result in experiment [2], in [3], in [5], in experiment [6], in experiment [7] and in experiment [14] was “inactive” in each case. Besides, the Potency entry in experiment [16] was “inactive”. In addition, the outcome in experiment [4], in experiment [8], in experiment [9], in experiment [10], in experiment [11] and in [12] was inactive. In addition, the call in experiment [13] and in experiment [17] was inactive. In addition, the activation in experiment [15] was -7.56% (inactive). Further, the viability change in experiment [16] is -11.3%.
For the compound `NC(=O)c1cccc(N)c1`, the Potency entry in experiment [3], in [18], in experiment [5], in experiment [6], in [7] and in experiment [14] was “inactive” in each case. The Potency result in experiment [16] was “inactive”. Besides, the compound was called inactive in experiment [4], in experiment [8], in experiment [9], in experiment [10], in experiment [11] and in experiment [19]. Moreover, the result in experiment [12], in experiment [13] and in experiment [17] was inactive. In [15], the activation was 1.12% (inactive). Also, the viability change in experiment [16] is 9.41%.
Turning to `NC(=O)c1ccc2[nH]ccc2c1`, the call in experiment [4], in experiment [8], in [11], in experiment [19], in experiment [12] and in experiment [13] was inactive. Besides, the compound was classed as inactive in experiment [17]. Besides, the Potency result in experiment [5], in [6], in experiment [7] and in experiment [16] was “inactive” throughout. In addition, in experiment [16], the viability change was -7.5%.
With `CCN(CC)CCn1c(=O)c(Cc2ccc(OC)cc2)nc2ccccc21`, the Potency entry in [2], in [5], in experiment [7], in [14] and in experiment [16] was “inactive” in each case. Also, the outcome in experiment [4], in experiment [8], in experiment [11], in [19], in experiment [12] and in [13] was inactive. For the same compound, the compound was classed as inactive in [17]. Moreover, the viability change in [16] is -5.84%.
`COC(=O)Nc1nc2ccc(C(=O)c3ccccc3)cc2[nH]1`: the Potency entry in experiment [1] is “inactive”.
Consider `CCN1CCCC1CNC(=O)c1cc(S(N)(=O)=O)ccc1OC` (configuration not stated), for which the Potency result in experiment [3], in experiment [18], in experiment [5], in [6], in experiment [7] and in experiment [16] was “inactive” in each case. Further, the outcome in experiment [4], in experiment [8], in experiment [9], in [10], in [11] and in [19] was inactive. Also, the compound was called inactive in experiment [13] and in [17]. The activation in [15] was 0.25% (inactive). In addition, in [16], the viability change was 7.94%.
Take `COc1cc2ncnc(Nc3cccc(Cl)c3)c2cc1OC`: the Potency was 3.29 µM (active) in [3] and 2.62 µM (active) in experiment [18]. Further, the result in experiment [4], in [8], in [9], in experiment [10], in [11] and in [19] was inactive. Besides, the result in experiment [12], in experiment [13] and in experiment [17] was inactive. Besides, the Potency result in experiment [5], in [6] and in experiment [7] was “inactive” throughout. Besides, in experiment [15], the activation is -6.5% (inactive).
On to `CCOC(=O)c1ccc(OC(=O)CCCCCN=C(N)N)cc1`, for which, in experiment [1], the Potency result was “inactive”.
As to `Cc1ccc(S(=O)(=O)N[C@@H](Cc2ccccc2)C(=O)CCl)cc1`, the Potency entry in experiment [3], in [18], in experiment [6] and in [7] was “inactive” in each case. Further, the call in experiment [4], in experiment [9], in experiment [10], in experiment [11], in [19] and in [13] was inactive. In experiment [17], the compound was called inactive. Moreover, the Potency in experiment [5] was 21.2 µM (active); in experiment [14], 14.6 µM (active). Further, the activation in experiment [15] was 2.5% (inactive).
Take `CC1CC2C3CCC4=CC(=O)C=C[C@]4(C)[C@@]3(F)[C@@H](O)C[C@]2(C)[C@@]1(O)C(=O)CO` (some centres not stated): the result in experiment [4], in experiment [8], in experiment [11], in experiment [19], in experiment [12] and in experiment [13] was inactive. For the same compound, the result in experiment [17] was inactive. Further, the Potency result in experiment [5], in experiment [6], in experiment [7] and in [14] was “inactive” each time. Also, in experiment [16], the Potency is 0.013 µM (active). Besides, the viability change in experiment [16] is -3.14%.
For the compound `COc1ccc(C(=O)CC(=O)c2ccc(C(C)(C)C)cc2)cc1`, the Potency in experiment [20] is 25.1 µM (active).
For the compound `COc1cc2nc(N3CCCN(C)CC3)nc(NC3CCN(Cc4ccccc4)CC3)c2cc1OC`, the outcome in experiment [4], in [8], in [11], in [19], in [12] and in experiment [13] was inactive. For the same compound, the result in [17] was inactive. For the same compound, the Potency entry in [5] and in experiment [7] was “inactive” each time. Further, in experiment [14], the Potency is 25.9 µM (active).
